Assay results reported in PubChem BioAssay AID686970 (National Center for Advancing Translational Sciences (NCATS), 2013).
About 6,000 (1.7%) of roughly 360,000 compounds were called active. Not shown: some 8% with an inconclusive outcome. Shown is part of a subset that was picked to be rich in actives. A number with no mark means an inactive call. Calls follow the shape of the dose curve; as a rule, active = well fitted cell-killing curve with a large enough effect; inconclusive = small, poorly fitted or top-dose-only effect, or effect the other way; inactive = flat fitted curve, though single readings scatter.

Experiment: qHTS for induction of synthetic lethality in tumor cells producing 2HG: qHTS for the HT-1080-NT fibrosarcoma cell line; also: nearly all actives have a fitted effect of over 55% in size
Conditions: HT-1080-NT fibrosarcoma viability, CellTiter-Glo ATP luminescence, 48 h; series mostly up to 46.1 µM; activity, negative = less viability: at the top concentration
Source text: Unbiased genomic sequencing for 22 glioma genomes found recurrent mutation of IDH1 on chromosome 2q33, a gene encoding the cytosolic isoform of IDH1 associated with the tricarboxylic acid cycle (TCA) that catalyzes the oxidative decarboxylation of isocitrate, yielding alpha-ketoglutarate and CO2 via NADP+ to NADPH conversion. Subsequent studies confirmed the recurrent IDH mutations in up to 70% of secondary gliomas and in 10% of AML cases. In addition, the somatic mutation of cancer-associated IDH1 is a point mutation resulting in various amino-acid substituents at Arginine132 (IDH1 R132), a key residue found in the enzyme's active site that when mutated, results in the loss-of-function in metabolizing isocitrate but confers a gain-of-function to produce the oncometabolite 2-hydroxyglutarate (2HG). This in effect defines IDH1 as an oncogene and provides an extraordinary opportunity to discover chemical probes against mutant IDH1 that may translate into much needed new therapies for glioma and AML patients.
This assay aims to perform a synthetic lethal screen for chemical probes specific for 2HG-producing tumor cells using matched paired cell lines (1) HT-1080-NT fibrosarcoma cell line that overproduces 2HG and (2) HT-1080-IDH1KD cell line which has IDH1 expression knocked-down. Desirable compounds are toxic to the NT fibrosarcoma cells but not to the IDH1KD cell line. The data in this AID corresponds to the results of the qHTS against the HT-1080-NT fibrosarcoma cell line.
[1] Dang L, Jin S, Su SM. IDH mutations in glioma and acute myeloid leukemia. Trends of Mol Med. 2010; 16(9): 387-97.
[2] Dang L et al. Cancer-associated IDH1 mutations produce 2-hydroxyglutarate. Nature. 2010; 465(7300):966.
NIH Molecular Libraries Probe Production Centers Network [MLPCN]
NIH Chemical Genomics Center [NCGC]
Assay Submitter (PI): Lenny Dang Ph.D., Agios Pharmaceuticals
Suspensions of trypsinized HT-1080-NT cells were dispensed into white, tissue culture-treated, solid 1536-well plates at 5uL/well (750 cells/well final concentration) in RPMI medium supplemented with 5% FBS. Plates were incubated at 37 degrees C for 2 hours, after which 23 nL of compounds or DMSO were delivered to each well using a pin tool. Plates were then incubated at 37 degrees C for an additional 48 hours. CellTiter-Glo viability reagent (Promega) was dispensed into wells (2.5uL/well) and incubated at room temperature for 10 minutes. The plates were measured on a PerkinElmer ViewLux plate reader for luminescent signal (clear filter, 1 sec exp). DMSO-treated control wells and media-only (no cells) control wells were used to normalize %Activity of identified toxic compounds; DMSO-treated wells corresponded to 0%Activity (100% viability), while media-only controls were used to normalize 100%Activity (0% viability).
Concentration-response curves were fitted to the signals arising from the resulting luminescence. The concentration-effect curves were then classified based on curve quality (r2), response magnitude and degree of measured activity, and compounds were subsequently categorized based on their curve class.
Potency is read from the fitted curve at half-maximal effect.

Compound	Potency	activity, negative = less viability
c1ccc(C(CN2CCCCC2)c2ccccc2)cc1		2.28%
COc1cc(Cn2c(N)c(C(=O)NCc3ccco3)c3nc4ccccc4nc32)cc(OC)c1OC	12.6 µM (active)	
CC1([N+](=O)[O-])COP(=O)(Nc2ccc(F)cc2)OC1 (stereo not given)		6.83%
O=c1c2ccccc2nc(/C=C/c2ccc(F)cc2)n1-c1ccccc1O	23.1 µM (active)	
CC(=O)NCC1=C(c2ccc3ccccc3c2)C[C@@H]2CC[C@H]1N2Cc1ccco1		-6.62%
CC=C(C)C(=O)OC1CCN2CC=C(COC(=O)C(O)(C(C)OC)C(C)(C)O)C12 (stereo not given)		1.64%
O=c1[nH]c(CN2CC=C(c3ccccc3)CC2)nc2scc(-c3cccs3)c12		-0.0739%
COc1ccc2c3c1O[C@H]1C[C@@H](O)C=C[C@@]31CCN(C)C2	8.2 µM (active)	
O=[N+]([O-])c1ccc(Cl)c(Cl)c1		13.2%
CCN(N=Nc1nonc1OC)c1nonc1OC		-0.973%
CC(=CCOc1ccc2ccc(=O)oc2c1)C1=CC(=O)C(C)(C)O1		-21.3%
CC(=O)OC1C2(CC3N4C(=O)C5(CO)SSC4(CC31O)C(=O)N5C)OC(C)C(C)(C)C2=O (stereo not given)	0.651 µM (active)	
S=C(NCCc1ccccc1)N1Cc2cc(N3CCOCC3)ccc2-n2nncc2C1		2.89%
CCN1C(=O)NC(=O)C2(CCCC2)C1=O		2.59%
O=C1C2CCN(CC2)C1(CO)CO		1.59%
COc1ccc2c(c1O)-c1cccc3c1[C@@H](C2)N(C)CC3		0.405%
Cc1ccc(OC(=O)N(C)C[C@@H]2OCc3cnnn3CCCC(=O)N([C@H](C)CO)C[C@@H]2C)cc1		-0.987%
CSCCC(c1nnnn1C(C)(C)C)N1CCC(n2c(=O)[nH]c3ccccc32)CC1 (stereo not given)		-18.1%
CCOC(=O)C1CN(C)CCC1=O (stereo not given)		5.26%
O=c1c2ccccc2nc(/C=C/c2ccco2)n1-c1ccccc1O		-24.6%

Compound	Potency	activity, negative = less viability
COC(=O)C1=C(c2ccc(OCc3ccccc3)cc2)C[C@@H]2CC[C@H]1N2C(=O)NCc1ccc(Cl)cc1		7.67%
C[C@@H]1C[C@@H]2O[C@H]2/C=C\C=C\C(=O)Cc2c(Cl)c(O)cc(O)c2C(=O)O1	8.2 µM (active)	
O=c1[nH]c(O)c(C=Nc2cc(F)cc(F)c2)c(=O)[nH]1		8.67%
CCC1(C)CC(CCNCc2ccc(N(C)C)cc2)(c2ccc(F)cc2)CCO1 (stereo not given)		-21.8%
C[C@H]1CN([C@@H](C)CO)C(=O)CCCn2nncc2CO[C@H]1CN(C)C(=O)Oc1ccccc1		8.98%
CCCCCCCCCCCCn1ccc(=N)cc1	2.59 µM (active)	
CC[C@H]1CC2CN3CCc4c([nH]c5ccccc45)C(C(=O)OC)(C2)C13 (stereo not given in full)		4.35%
COc1ccc(-c2nn(CCC#N)cc2C(=O)Nc2ccc(C(C)=O)cc2)cc1		-9.46%
Oc1cc2c(cc1CN1CCN(c3ccccc3)CC1)OCO2		8.84%
CCOC(=O)c1cccc(C2=C(CNC(=O)c3ccncc3)[C@H]3CC[C@@H](C2)N3Cc2ccccc2)c1		-2.39%
Nc1ccc(Cc2ccc(N)c(Cl)c2)cc1Cl		-19%
CCOC(=O)[C@]12Cc3ccccc3[C@H]1N(C1CCCCC1)C(=O)c1cc(OC)ccc12	5.8 µM (active)	
COC1=C[C@@H]2[C@@H]3Cc4ccc(OC)c(O)c4[C@]2(CCN3C)CC1=O		8.69%
CCOC(=O)C1=C(C)OC(N)=C(C(=O)OC)C12C(=O)Nc1ccc(Br)cc12 (stereo not given)		-1.5%
COC1C(O)C(C)OC(OC2CCC3(C=O)C(CCC4C3CCC3(C)C(C5=CC(=O)OC5)CCC43O)C2)C1O (stereo not given)	0.206 µM (active)	
c1ccc(N2Cc3ccccc3-n3nncc3C2)nc1		-3.61%
CCOP(=S)(OCC)C(O)CCCCCn1c(=O)c(F)cn(C2CCCO2)c1=O (stereo not given)		10.4%
COc1ccc(NC(=O)N2Cc3ccccc3-n3nncc3C2)cc1		4.07%
CCn1cc(CN2CCCC(C(=O)c3cccc(C(F)(F)F)c3)C2)cn1 (stereo not given)		-1.31%
CCOC(=O)CNC(=O)N1Cc2cc(N3CCCCC3)ccc2-n2nncc2C1		13%
